Test results taken from PubChem BioAssay (Tox21).
Results filed as inconclusive are left out. The source made the active and inactive calls. Unless noted, the call rests on the fitted dose curve; in most records, active means well fitted curve in the direction sought with a large enough effect in the repeat runs; inconclusive means weak or mixed curves; inactive means no such curve, though single readings can be large; an effect the other way counts as inactive or inconclusive.

Columns and labels:
[1] = qHTS assay to identify small molecule antagonists of the peroxisome proliferator-activated receptor delta (PPARd) signaling pathway - cell viability counter screen (AID 743213); further: nearly all actives have a fitted effect of over 50% in size
Method in brief: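 Same-well viability: cells pre-incubated 5 h, dosed with compound plus 300 nM L165041, kept 17 h at 37 C, FRET substrate 2 h RT, then CellTiter-Glo 30 min RT and luminescence.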

[2] = molecular target: Bile acid receptor (Homo sapiens) (UniProt Q96RI1); test: qHTS assay to identify small molecule antagonists of the farnesoid-X-receptor (FXR) signaling pathway (AID 743217; active means well fitted inhibition curve with a large enough effect in the signal ratio in the repeat runs, not every such curve was filed as active; the % refers to the signal ratio)
Method in brief: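 FRET fluorescence after 2 h room-temperature LiveBLAzer loading gives the readout. Prior step: FXR-bla HEK 293T cells, seeded and incubated 5 h, received test compounds plus 50 uM final CDCA for 16 h at 37 °C.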

[3] = qHTS assay to identify small molecule agonists of the farnesoid-X-receptor (FXR) signaling pathway - cell viability counter screen (AID 743218); further: nearly all actives have a fitted effect of over 45% in size
Method in brief: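 Readout: CellTiter-Glo luminescence, 30 min RT, multiplexed after the FXR-bla FRET reading. HEK 293T FXR-UAS-bla cells received compound 5 h post-plating and were incubated 16 h at 37 C.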

[4] = molecular target: Bile acid receptor (Homo sapiens) (UniProt Q96RI1); test: qHTS assay to identify small molecule agonists of the farnesoid-X-receptor (FXR) signaling pathway (AID 743220; active means well fitted activation curve with a large enough effect in the signal ratio in the repeat runs, not every such curve was filed as active; the % refers to the signal ratio)
Method in brief: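 FXR-UAS-bla HEK 293T cells carrying a UAS-driven beta-lactamase reporter were plated for 5 h at 37C/5% CO2, then exposed to DMSO-dissolved Tox21 10K compounds for 16 h at 37C. A LiveBLAzer B/G FRET substrate was loaded for 2 h at room temperature before fluorescence reading.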

[5] = qHTS assay to identify small molecule antagonists of the farnesoid-X-receptor (FXR) signaling pathway - cell viability counter screen (AID 743221; active means well fitted cell-killing curve with a large enough effect in the repeat runs, not every such curve was filed as active; further: nearly all actives have a fitted effect of over 50% in size)
Method in brief: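 Cytotoxicity counter screen run in the FXR-bla reporter wells: HEK 293T cells exposed to compound with 50 uM (final) chenodeoxycholic acid for 16 h, 37 C, then viability measured by CellTiter-Glo luminescence after 30 min, room temperature.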

[6] = qHTS assay to identify small molecule agonists of the vitamin D receptor (VDR) signaling pathway - cell viability counter screen (AID 743224); further: series mostly up to about 63 µM; nearly all actives have a fitted effect of over 50% in size
Method in brief: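 In parallel with the bla FRET readout, cytotoxicity toward VDR-bla cells after 16 h compound exposure was assessed by CellTiter-Glo, with luminescence recorded after a 30 min room-temperature incubation.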

[7] = qHTS assay to identify small molecule antagonists of the vitamin D receptor (VDR) signaling pathway - cell viability counter screen (AID 743225); further: nearly all actives have a fitted effect of over 50% in size
Method in brief: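 Cytotoxicity counter screen read by CellTiter-Glo luminescence (30 min, room temperature) in the same wells as the VDR-bla antagonist readout. HEK 293T VDR-UAS-bla cells had 16 h at 37C with compound and 3 nM (final) 1-alpha,25-dihydroxyvitamin D3, then 2 h with FRET substrate.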

[8] = qHTS assay to identify small molecule agonists of the NFkB signaling pathway (AID 1159509; active means well fitted curve in the direction sought with a large enough effect in the signal ratio in the repeat runs, not every such curve was filed as active; the % refers to the signal ratio; further: series mostly up to about 61 µM)
Method in brief: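 Beta-lactamase reporter assay run in quantitative high-throughput format on an NF-kB-responsive ME-180 line, with 5 hr compound treatment and a FRET-based blue/green fluorescence readout.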

[9] = qHTS assay to identify small molecule agonists of the NFkB signaling pathway - cell viability counter screen (AID 1159515; calls by dose curve; further: series mostly up to about 61 µM; nearly all actives have a fitted effect of over 55% in size)
Method in brief: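 Plate 2,000 NFkB-bla ME-180 cells/well; incubate overnight. Add compounds, 5 hr at 37 C. Add FRET substrate, 1.5 hr RT. Add CellTiter-Glo, 30 min RT; read luminescence.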

[10] = qHTS assay to identify small molecule agonists of the endoplasmic reticulum stress response signaling pathway (AID 1159516; active means well fitted activation curve with a large enough effect in the signal ratio in the repeat runs, not every such curve was filed as active; the % refers to the signal ratio)
Method in brief: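 Beta-lactamase expression from the ER stress response element in HeLa reporter cells is quantified with the LiveBLAzer B/G FRET substrate, read at 405 nm excitation after 2 hr at room temperature, following 5 hr compound treatment at 37 C.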

[11] = qHTS assay to identify small molecule agonists of the endoplasmic reticulum stress response signaling pathway - cell viability counter screen (AID 1159517; calls by dose curve)
Method in brief: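 Steps: seed 1,500 ESRE-bla HeLa cells per well; incubate overnight at 37 C, 5% CO2; add compounds in DMSO for 5 hr; run FRET substrate 2 hr RT; add CellTiter-Glo, wait 30 min, read luminescence.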

[12] = qHTS assay to identify small molecule antagonists of the retinoid-related orphan receptor gamma (ROR-gamma) signaling pathway - cell viability counter screen (AID 1159520); further: nearly all actives have a fitted effect of over 50% in size
Method in brief: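 Tet-on ROR gamma CHO cells were given compounds for 2 hr, then doxycycline hyclate at 1 uM final, and incubated 16 hr at 37 C. Viability was measured as ATP content by CellTiter-Glo luminescence.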

[13] = molecular target: Nuclear receptor ROR-gamma (Homo sapiens) (UniProt P51449); test: qHTS assay to identify small molecule antagonists of the retinoid-related orphan receptor gamma (ROR-gamma) signaling pathway (AID 1159521)
Method in brief: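 Antagonist read-out: drop in luminescence (ONE-Glo) from an RORE-LUC reporter in CHO cells with doxycycline-inducible ROR-gamma; 2 hr compound pretreatment, 1 uM doxycycline, 16 hr incubation at 37 C.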

[14] = qHTS assay to identify small molecule agonists of the AP-1 signaling pathway - cell viability counter screen (AID 1159525; calls by dose curve; further: nearly all actives have a fitted effect of over 55% in size)
Method in brief: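 Same-well cytotoxicity counter screen of the Tox21 10K library in ME-180 cells. The readout is ATP-dependent luminescence after 5 h compound treatment. Data are normalised to DMSO and tetra n-octyl ammonium bromide controls.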

[15] = qHTS assay to identify small molecule agonists of the AP-1 signaling pathway (AID 1159526; calls by dose curve)
[16] = molecular target: Retinoic acid receptor RXR-alpha (Homo sapiens) (UniProt P19793); test: qHTS assay to identify small molecule agonists of the RXR signaling pathway (AID 1159527; calls by dose curve; further: nearly all actives have a fitted effect of over 35% in size)
Method in brief: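 Agonist-mode beta-lactamase reporter assay: HEK 293T RXR-alpha-UAS-bla cells treated 16 hr at 37 C with compounds, 9-cis retinoic acid as positive control. LiveBLAzer FRET substrate, 405 nm excitation, 460/530 nm emission.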

[17] = molecular target: Vitamin D3 receptor (Homo sapiens) (UniProt P11473); test: qHTS assay to identify small molecule agonists of the vitamin D receptor (VDR) signaling pathway (AID 743222; calls by dose curve)
Method in brief: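 Following 4 h attachment at 37C, VDR-bla cells (2,000 per well) received DMSO-dissolved compounds or controls. After 16 h incubation, LiveBLAzer B/G FRET substrate was added and fluorescence read 2 h later at room temperature.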

[18] = molecular target: Vitamin D3 receptor (Homo sapiens) (UniProt P11473); test: qHTS assay to identify small molecule antagonists of the vitamin D receptor (VDR) signaling pathway (AID 743223; active means well fitted inhibition curve with a large enough effect in the signal ratio in the repeat runs, not every such curve was filed as active; the % refers to the signal ratio)
Method in brief: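 Antagonist mode: compound added to VDR-bla cells alongside agonist 1alpha,25-dihydroxyvitamin D3 (3 nM final), incubation 16 h at 37C. Read-out is LiveBLAzer FRET fluorescence, 2 h at room temperature.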

[19] = molecular target: Peroxisome proliferator-activated receptor delta (Homo sapiens) (UniProt Q03181); test: qHTS assay to identify small molecule agonists of the peroxisome proliferator-activated receptor delta (PPARd) signaling pathway (AID 743212; calls by dose curve)
Method in brief: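 Read-out: beta-lactamase FRET fluorescence after 2 h room-temperature incubation with LiveBLAzer B/G substrate. Cells were HEK293H carrying a UAS-bla reporter for PPARd, treated at 37 C with DMSO-dissolved compounds.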

Measured: Potency

Retinoic acid receptor RXR-alpha (Homo sapiens), sequence (P19793 whole entry, looked up): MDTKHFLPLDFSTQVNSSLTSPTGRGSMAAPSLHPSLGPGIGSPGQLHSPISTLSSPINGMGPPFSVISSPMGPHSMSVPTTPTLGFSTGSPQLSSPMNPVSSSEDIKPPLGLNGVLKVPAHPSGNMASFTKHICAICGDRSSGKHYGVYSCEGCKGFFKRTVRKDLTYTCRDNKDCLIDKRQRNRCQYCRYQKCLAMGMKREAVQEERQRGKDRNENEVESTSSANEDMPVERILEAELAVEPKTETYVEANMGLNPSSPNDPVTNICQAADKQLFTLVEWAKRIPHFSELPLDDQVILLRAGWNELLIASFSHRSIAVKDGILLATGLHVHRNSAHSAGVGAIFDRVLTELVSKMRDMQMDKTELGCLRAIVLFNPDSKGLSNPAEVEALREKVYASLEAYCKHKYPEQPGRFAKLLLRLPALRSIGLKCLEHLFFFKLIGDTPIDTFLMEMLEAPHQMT
Peroxisome proliferator-activated receptor delta (Homo sapiens), sequence (Q03181 whole entry, looked up): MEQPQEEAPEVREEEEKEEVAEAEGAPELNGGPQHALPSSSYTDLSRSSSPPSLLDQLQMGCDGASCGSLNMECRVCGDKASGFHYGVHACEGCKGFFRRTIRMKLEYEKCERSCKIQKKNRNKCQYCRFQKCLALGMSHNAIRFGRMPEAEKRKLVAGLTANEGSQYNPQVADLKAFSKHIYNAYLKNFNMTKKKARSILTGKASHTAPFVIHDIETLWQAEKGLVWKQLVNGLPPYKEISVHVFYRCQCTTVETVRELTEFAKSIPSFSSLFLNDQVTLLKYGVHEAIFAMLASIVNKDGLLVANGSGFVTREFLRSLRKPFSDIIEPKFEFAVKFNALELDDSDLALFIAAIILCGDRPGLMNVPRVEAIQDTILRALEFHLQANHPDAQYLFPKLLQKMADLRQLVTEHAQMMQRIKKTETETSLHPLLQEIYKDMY
Vitamin D3 receptor (Homo sapiens), sequence (P11473 whole entry, looked up): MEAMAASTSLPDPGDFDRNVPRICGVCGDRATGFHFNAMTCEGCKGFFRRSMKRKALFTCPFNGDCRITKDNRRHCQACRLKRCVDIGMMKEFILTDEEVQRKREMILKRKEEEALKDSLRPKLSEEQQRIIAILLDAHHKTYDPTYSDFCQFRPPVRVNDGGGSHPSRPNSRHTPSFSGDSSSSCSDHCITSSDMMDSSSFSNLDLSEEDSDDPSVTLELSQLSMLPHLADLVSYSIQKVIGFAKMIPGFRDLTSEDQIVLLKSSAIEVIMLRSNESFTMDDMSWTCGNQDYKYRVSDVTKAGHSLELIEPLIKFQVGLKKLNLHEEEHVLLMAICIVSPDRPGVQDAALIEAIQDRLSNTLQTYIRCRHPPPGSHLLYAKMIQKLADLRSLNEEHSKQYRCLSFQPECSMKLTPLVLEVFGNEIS
Bile acid receptor (Homo sapiens), sequence (Q96RI1 whole entry, looked up): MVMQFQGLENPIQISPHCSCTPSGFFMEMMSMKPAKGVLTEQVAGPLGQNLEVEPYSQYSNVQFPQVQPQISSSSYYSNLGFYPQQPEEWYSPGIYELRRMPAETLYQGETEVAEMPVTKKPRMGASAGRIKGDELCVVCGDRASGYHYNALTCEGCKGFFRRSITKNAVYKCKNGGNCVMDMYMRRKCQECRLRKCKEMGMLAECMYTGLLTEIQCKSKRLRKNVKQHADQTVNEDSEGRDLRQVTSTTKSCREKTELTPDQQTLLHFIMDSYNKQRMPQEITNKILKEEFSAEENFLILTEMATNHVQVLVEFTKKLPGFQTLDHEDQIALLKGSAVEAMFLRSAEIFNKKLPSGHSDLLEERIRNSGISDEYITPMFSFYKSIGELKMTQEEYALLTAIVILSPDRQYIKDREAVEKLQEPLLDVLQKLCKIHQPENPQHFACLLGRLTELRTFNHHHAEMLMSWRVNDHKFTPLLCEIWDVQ

CCOc1ccc(NC(=O)CC(C)O)cc1 (stereo not given)
not listed: [17] | [18] | [19]
inactive: all other assays above

Cc1ccc(O)cc1
not listed: [19]
inactive: all other assays above

CCCCC1C(=O)N(c2ccccc2)N(c2ccccc2)C1=O
not listed: [19]
inactive: all other assays above

O=C(O)c1cccnc1
not listed: [2] | [4] | [16] | [17] | [18] | [19]
inactive: all other assays above

O=C(O)C(=O)O
not listed: [2] | [4] | [13] | [19]
inactive: all other assays above

O=C(O)CCCCCCCC(=O)O
not listed: [2] | [4] | [19]
inactive: all other assays above

O=C(O)c1cc(N=Nc2ccc(S(=O)(=O)Nc3ccccn3)cc2)ccc1O
not listed: [2] | [4] | [19]
inactive: all other assays above

O=C1CN(/N=C/c2ccc([N+](=O)[O-])o2)C(=O)N1
not listed: [2] | [4] | [13]
inactive: all other assays above

O=C(O)CCCCC(=O)O
not listed: [13] | [19]
inactive: all other assays above
